Screens deposited in PubChem BioAssay by National Center for Advancing Translational Sciences (NCATS).
L3MBTL1 block: L3MBTL1 (human) inhibition | Q9Y468 | AlphaScreen L3MBTL1–H3K9me1 peptide binding | Potency, µM (doses to about 57.1 µM), most hits filed as inhibitors | 0.66% of 230,000 active | AID 485360; note: nearly all actives have a fitted effect of over 60% in size
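AlphaScreen proximity signal between nickel-chelate acceptor and streptavidin donor beads (final 10 ug/mL) reports binding of 50 nM L3MBTL1 to 75 nM biotin-H3 K9me1 peptide; complex incubated with compounds 30 min at room temperature; cefsulodin titration as control.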
uPA generation: cell surface uPA generation inhibition. cell surface uPA generation assay, qHTS. Potency, µM (titrated, usually from 38.3 µM), hits mostly inhibitors. 0.31% of 330,000 active; active = well fitted inhibition curve with a large enough effect; inconclusive = small, poorly fitted or top-dose-only effect; inactive = no such curve, though single readings can be large or run the other way; tested in mouse RAW 264.7 cells; note: nearly all actives have a fitted effect of over 55% in size
CtBP-E1A blk: inhibitors of CtBP/E1A interaction. AlphaScreen GST-E1A/His-CtBP binding, 1536-well; active compounds read low. activity change, % (test concentration not listed). 0.49% of 340,000 active. AID 651724; in the data active = activity change below about -65%; inconclusive = mostly about -30% to -63%
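Protein mix (5X: 125 nM each GST-E1A, His-CtBP) was incubated with pinned compound 2 h at 37 deg C in dark, in 50 mM Tris pH 8.0 buffer with 300 mM NaCl. Glutathione donor and nickel acceptor beads followed; AlphaScreen signal read after 1 h.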
Eya2 inh: blocks the phosphatase activity of human Eya2 | AID 488837 | O00167 | 0.006% of 330,000 active | recombinant Eya2, OMFP fluorescence dephosphorylation (OMFP is methylfluorescein phosphate) | Potency, µM (series often up to 76.9 µM), hits mostly inhibitors
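Eya2 protein (added as 0.2 uM solution) was preincubated with compound for 10 min at ambient temperature in 50 mM HEPES pH 7.5, 50 mM NaCl, 5 uM MgCl2, 0.05% BSA, 1 mM DTT. OMFP (added at 50 uM) then reacted 10 min; fluorescence read at 485/525 nm.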
USP2a inh: blocks human ubiquitin-specific protease USP2a; USP2 core, Ub-CHOP2 coupled fluorogenic reporter, 485/531; Potency, µM (highest dose often 38.3 µM), most hits filed as inhibitors; 0.01% of 330,000 active; AID 463254
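Cell-free coupled assay: 10nM USP2 core preincubated 30min RT with compound in Tris-HCl pH 8.0/CaCl2/CHAPS buffer, then 25nM Ub-CHOP2 and 25nM reporter substrate; fluorescence (Ex 485/Em 531) read after 60min RT, normalized to NEM inhibition, concentration-response curves fitted.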
Six1-Eya2 blk: blocks human Six1 binding to Eya2. Q15475+O00167. AlphaScreen GST-Six1/His-Eya2 binding, biochemical; active compounds read low. activity change, % (no concentration beside the values). 0.56% of 360,000 active; in the data active = activity change below about -65%; inconclusive = mostly about -30% to -63%
Target sequence (O00167 whole entry, looked up): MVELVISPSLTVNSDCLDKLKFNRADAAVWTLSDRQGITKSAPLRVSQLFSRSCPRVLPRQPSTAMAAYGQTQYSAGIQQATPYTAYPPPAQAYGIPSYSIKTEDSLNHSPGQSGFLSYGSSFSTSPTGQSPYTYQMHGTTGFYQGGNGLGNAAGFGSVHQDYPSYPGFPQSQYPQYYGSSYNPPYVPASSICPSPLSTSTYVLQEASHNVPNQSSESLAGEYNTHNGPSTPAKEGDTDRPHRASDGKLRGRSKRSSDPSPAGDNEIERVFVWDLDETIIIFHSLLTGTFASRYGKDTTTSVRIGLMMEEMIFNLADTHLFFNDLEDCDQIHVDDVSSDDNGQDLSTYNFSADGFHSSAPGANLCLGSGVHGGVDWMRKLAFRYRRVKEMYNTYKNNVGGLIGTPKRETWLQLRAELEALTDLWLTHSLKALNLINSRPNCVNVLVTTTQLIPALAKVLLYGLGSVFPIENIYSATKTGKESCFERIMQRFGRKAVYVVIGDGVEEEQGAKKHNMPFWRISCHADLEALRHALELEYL
Target sequence (Q15475 whole entry, looked up): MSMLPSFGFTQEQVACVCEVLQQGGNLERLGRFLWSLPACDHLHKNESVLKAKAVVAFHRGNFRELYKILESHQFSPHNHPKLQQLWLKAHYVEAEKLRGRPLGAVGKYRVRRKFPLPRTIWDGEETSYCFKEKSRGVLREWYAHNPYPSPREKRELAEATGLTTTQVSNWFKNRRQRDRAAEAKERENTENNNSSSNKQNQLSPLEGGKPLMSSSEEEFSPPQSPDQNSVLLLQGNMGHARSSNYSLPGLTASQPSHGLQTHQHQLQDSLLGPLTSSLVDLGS
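GST-Six1 + His-Eya2 (5X stock: 250/500 nM); Tris pH 8.0, 300 mM NaCl, 0.05% BSA, 0.02% Tween 20; GSH donor/Ni acceptor beads; 1 h 37 °C dark; AlphaScreen readout.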
A number is an active result; n = inactive; u = inconclusive; x = no result shown. Rows were chosen to be rich in hits. Some 1.2% of all compounds tested hit in one or more screens of this group. Unless noted, calls come from the whole dose curve; as a rule, active = well fitted curve in the direction sought with a large enough effect; inconclusive = small, poorly fitted or top-dose-only effect, or another doubt; inactive = no such curve, though single readings can be large; an effect the other way counts as inactive or inconclusive.

SMILES | L3MBTL1 block | uPA generation | CtBP-E1A blk | Eya2 inh | USP2a inh | Six1-Eya2 blk
CCc1ccc(-c2nc(SCC(=O)N(CC)C3CCS(=O)(=O)C3)n[nH]2)cc1 (centres undefined) | n | u | n | n | n | n
O=C1CCC(C(=O)N2CCCC(C(=O)c3ccc4c5c(cccc35)CC4)C2)=NN1 (centres undefined) | n | n | n | n | n | n
CCC1=Nc2cc(C(=O)NCc3ccco3)ccc2Sc2ccccc21 | n | 3.2µM | n | n | n | n
Oc1ccccc1N=Cc1c(O)ccc2oc3c(c12)CCCC3 | n | 4.5µM | n | n | n | n
COc1ccc(-c2nn(-c3ccccc3C)cc2CNCc2cccnc2)cc1F | n | n | n | n | n | n
O=C(NC(c1ccccc1)c1ccc2ccccc2n1)C1CCN(Cc2cccc(C(F)(F)F)c2)CC1 (centres undefined) | x | x | n | x | x | n
Cc1nc(C)c(C(=O)N/N=C/c2cc(Br)ccc2O)s1 | x | n | -84 | n | n | u
Cc1cc(F)ccc1S(=O)(=O)N1CCCOC1CNC(=O)C(=O)NCc1cccnc1 (centres undefined) | x | n | n | n | n | n
Cc1ccc(-c2cc(=O)c3cc(F)ccc3[nH]2)cc1 | n | u | n | n | n | n
Cc1ccc(CNc2ccc(N3CCN(C)CC3=O)cc2)cc1 | n | n | x | n | n | x
COCCNC(=O)c1cc(-c2ccccc2OC)on1 | n | 7.1µM | n | n | n | n
CCN(CC)c1ccc2c(-c3ccc(S(=O)(=O)O)cc3S(=O)(=O)[O-])c3ccc(=[N+](CC)CC)cc-3oc2c1 | x | n | u | u | u | -67
CCN1CCC(NC(=O)Nc2cc(Cl)ccc2OC)CC1 | n | n | n | n | n | n
O=C(N/N=C/c1ccc(O)c([N+](=O)[O-])c1)c1ccncc1 | x | n | n | n | n | n
Cc1ccc(-n2ncc3c2CC(C)(C)CC3NC(=O)c2ccncc2)cc1 (centres undefined) | x | n | n | n | n | n
COc1cc2cc(Oc3ccc4ccc(=O)oc4c3)c(=O)oc2cc1O[C@@H]1O[C@H](CO)[C@@H](O)[C@H](O)[C@H]1O | 32µM | n | n | n | n | n
CCSCc1nnc(SCC(=O)Nc2ccc(F)cc2)n1CC | n | n | n | n | n | n
Nc1nonc1C(=O)N/N=C/c1cc(Br)ccc1O | 1.4µM | n | -92 | n | n | -93
NC(=S)N/N=C/c1ccccc1O | u | n | -68 | n | n | -87
CC(C)c1ccc(CN2CCN(C(=O)CCl)CC2)cc1 | n | 3.5µM | x | n | n | n
CCN(CC)CCNc1ccc(CO)c2sc3ccccc3c(=O)c12 | n | u | u | n | n | n
O=C(Cn1cnc([N+](=O)[O-])n1)N/N=C/c1ccc(O)cc1O | x | n | -96.2 | n | n | -91.8
O=C(Nc1ccc2[nH]ccc2c1)c1ccc(F)cc1 | n | 0.89µM | x | u | n | n
O=c1cnnc(N/N=C/c2ccccn2)[nH]1 | x | n | -97.1 | n | n | -91.8
O=S1(=O)c2ccc(Br)cc2N2CC[C@H](C2)N1Cc1ccc(Cl)cc1 | x | 3.2µM | n | x | x | n
SMILES | L3MBTL1 block | uPA generation | CtBP-E1A blk | Eya2 inh | USP2a inh | Six1-Eya2 blk
O=C(Nc1ccc(F)cc1)C(CCc1ccccc1)N1CCN(C(=O)c2ccco2)CC1 (centres undefined) | x | x | n | x | x | n
COC(=O)/C=C/COc1ccccc1[N+](=O)[O-] | n | 11µM | x | n | n | n
c1ccc(-c2nc(-c3ccccn3)nc(-c3ccccn3)n2)nc1 | x | n | u | n | n | u
Cn1c(=O)c(/C=C/c2ccccc2)nc2ccccc21 | n | n | n | n | n | n
Cc1ccc(S(=O)(=O)CCc2nnc(NC(=O)c3cnccn3)s2)cc1 | n | n | n | n | n | n
CCOc1ccc(CNCCN2CCCC2)cc1 | n | n | n | n | n | n
CC(=O)Nc1ccc(C(C#N)c2ccccc2)cc1 (centres undefined) | n | n | n | n | n | n
COc1ccc(C(=O)Oc2cc(N)n(S(=O)(=O)c3ccc(C)cc3)n2)cc1 | x | n | n | n | n | n
COc1ccc(CCNC(=O)CSc2ccc3nnc(CCNC(=O)c4ccc(C)cc4)n3n2)cc1OC | x | n | n | x | x | n
Cc1ccc(-c2cc(C(=O)N3CCN(c4ccccc4O)CC3)c3ccccc3n2)cc1 | n | n | n | n | n | n
Cc1cn([C@H]2C[C@H](O)[C@@H](CCC(=O)NCCCc3ccccc3)O2)c(=O)[nH]c1=O | x | x | n | x | x | n
Cc1ccc(NC(=O)CCC(=O)N/N=C/c2cc([N+](=O)[O-])ccc2O)cc1 | n | n | -65 | n | n | -87
Cc1cccc(C)c1NC(=O)C1c2ccccc2OCC(=O)N1CCc1c[nH]c2ccccc12 (centres undefined) | x | x | n | x | x | n
Cc1ccc(Cl)cc1Nc1nc(-c2sc(NC(=O)c3ccco3)nc2C)cs1 | n | 7.9µM | n | n | n | n
COc1cccc(-n2c(SCC(=O)NCCC3=CCCCC3)nc3n[nH]c(C)c3c2=N)c1 | n | n | -70 | n | n | -79
CCOC(=O)Cc1nnc(NC(=O)C(CC)Sc2nnc3c4ccccc4n(C)c3n2)s1 (centres undefined) | n | n | -71.0 | n | n | u
COc1cccc(/C=N/NC(=O)C(=O)Nc2ccccc2OC(F)(F)C(F)F)c1O | n | n | -73 | n | n | -86
c1ccc(-c2cnnc(-c3ccccn3)n2)cc1 | x | n | -76 | x | x | -88
COc1ccc(O)c(/C=N/NC(=O)CN2CCS(=O)(=O)CC2)c1 | x | n | -71.3 | n | n | u
COc1c(Cl)cc(C(=O)NN)cc1Cl | n | n | n | n | n | n
Cn1nc(C(=O)Nc2nc(-c3ccccn3)cs2)c2ccccc2c1=O | n | n | -91 | n | n | -91
CCCCNc1c(-c2ccc(-c3ccc(OC)cc3)c(OC)c2)nc2ccccn12 | n | 13µM | n | n | n | n
Cc1ccc(NC2CCCN(C(=O)C3CCCCC3)C2)cc1C (centres undefined) | x | n | n | n | n | n
COc1ccc(CNC(=O)CN(C(=O)c2csnn2)c2cccc3ccccc23)cc1 | x | n | n | n | n | n
COc1ccc(S(=O)(=O)N2CCC3(CC2)OCCN3S(=O)(=O)c2ccc(C)cc2)cc1OC | n | u | n | n | n | n
O=C1COc2ccc(C(=O)COC(=O)/C=C/c3ccc(Br)o3)cc2N1 | 3.5µM | n | n | n | u | n
COc1ccc(-c2ccc3c(c2)S(=O)(=O)c2cccc(C(=O)N4CCN(c5ccccn5)CC4)c2C3=O)cc1OC | x | x | n | x | x | n
Cc1cc(N/N=C/c2ccc(O)cc2O)nc(-n2nc(C)cc2C)n1 | n | n | -79.5 | n | n | -70.2
CCOC(=O)/C(=N\Nc1ncnc2ccccc12)c1ccc(OC)cc1 | x | n | n | n | n | n
COc1cccc(NS(=O)(=O)c2ccc3c(c2)C2C=CCC2C(c2ccc(C(=O)O)cc2)N3)c1 (centres undefined) | 10µM | n | n | n | n | u
